Screening data deposited in PubChem by Johns Hopkins Ion Channel Center.
A selection: hits, their analogues and other compounds. The true share with any hit is near 1.6%.
KCNQ2 pot: KCNQ2 (rat) channel potentiation | B-score at 10 µM | 310,000 compounds, 0.54% hits | CHO-K1 KCNQ2, FluxOR thallium flux fluorescence; hits give high values;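 active means fluorescence ratio B-score at least 3 SD of library B-scores, with initial fluorescence B-score within 3 of them, cut at about 5.3 in these data; same plate scores as AID 2156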;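 further: B-score of peak minus minimum over baseline fluorescence ratio after K+ and Tl+ stimulus; positive B-score means potentiation of KCNQ2 with more thallium influx and brighter signal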
KCNQ2 inh: inhibitors of rat KCNQ2 potassium channel. O88943. CHO-K1 KCNQ2, FluxOR thallium flux, 20 min; hits give low values. B-score at 10 µM. 310,000 compounds, 1.1% hits;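 active means fluorescence ratio B-score at most minus 3 library SDs, with starting brightness B-score within 2 library SDs, cut at about -5.5 in these data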
Kir21 confirm: confirmation of mouse Kir2.1 potassium channel inhibitors | Kir2.1-expressing cells, FluxOR thallium flux fluorescence; hits give low values | shares compounds with KCNQ2 pot | AID 2032 | Tl flux remaining, % of negative control (hits give low values), % at 10 µM | 2,300 compounds, 41% hits;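 active means Primary-screen hit whose thallium flux fell at least 3 control SD below untreated wells in both duplicates, with normal baseline fluorescence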
HEK293 ctr: counter-screen for Kir2.1 inhibitors: effect in parental HEK293 cells; 2,300 compounds, 19% hits; FluxOR thallium flux fluorescence; 0% = unstimulated blank wells; FluxOR signal as % of negative control (100 = no effect), % at 10 µM; shares compounds with KCNQ2 pot; AID 2105;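 active means dye signal at least 3 control SD above or below untreated wells in both duplicates, raw fluorescence within 3, either direction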;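 further: percent is based on the flux ratio of peak minus minimum fluorescence over baseline F0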
CHO-K1 Tl ctr: counter-screen for KCNQ2 potentiators: effect in parental CHO-K1 cells; activity increase over 3SD of controls, % at 10 µM; AID 2282; shares compounds with KCNQ2 pot; FluxOR thallium flux fluorescence; zero = vehicle mean+3SD, 100% = vehicle-minus-blank window; 1,200 compounds, 43% hits;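 active means signal rise of at least 3 SD above the untreated control mean, in both duplicate wells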;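 further: counter screen of KCNQ2 potentiator hits so any rise reflects channel-independent effects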
KCNQ1 sel pot: human KCNQ1 counter-target activity of KCNQ2 potentiators. shares compounds with KCNQ2 pot. CHO KCNQ1 stable, FluxOR thallium flux fluorescence; beyond 3SD, as % of vehicle-control signal. activation over 3SD threshold, % at 10 µM. 1,200 compounds, 28% hits. AID 2283;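 active means fluorescence ratio rise of at least 3 SD of vehicle wells above their mean, in both replicate wells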
Target sequence (P51787 whole entry, looked up): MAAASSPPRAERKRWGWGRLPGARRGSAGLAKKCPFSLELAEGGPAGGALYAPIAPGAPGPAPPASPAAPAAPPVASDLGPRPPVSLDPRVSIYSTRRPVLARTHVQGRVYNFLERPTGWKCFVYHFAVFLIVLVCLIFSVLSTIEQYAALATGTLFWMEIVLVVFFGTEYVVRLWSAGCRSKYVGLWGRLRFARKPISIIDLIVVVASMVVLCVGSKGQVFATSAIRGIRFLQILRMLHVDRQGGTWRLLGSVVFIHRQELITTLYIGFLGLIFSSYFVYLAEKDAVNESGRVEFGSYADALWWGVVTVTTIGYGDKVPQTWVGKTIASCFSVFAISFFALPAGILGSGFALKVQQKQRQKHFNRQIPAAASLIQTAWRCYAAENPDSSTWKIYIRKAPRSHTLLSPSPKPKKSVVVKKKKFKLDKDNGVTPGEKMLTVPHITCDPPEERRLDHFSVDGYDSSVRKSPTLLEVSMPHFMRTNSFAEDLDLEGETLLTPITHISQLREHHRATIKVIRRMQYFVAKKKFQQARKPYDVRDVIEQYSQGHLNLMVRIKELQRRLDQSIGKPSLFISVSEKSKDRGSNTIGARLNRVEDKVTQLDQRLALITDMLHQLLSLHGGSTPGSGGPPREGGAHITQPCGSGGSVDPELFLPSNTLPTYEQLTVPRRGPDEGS
KCNQ2 pot conf: rat KCNQ2 channel potentiator confirmation | shares compounds with KCNQ2 pot | CHO-KCNQ2 cells, FluxOR thallium flux fluorescence | 1,200 compounds, 68% hits | potentiation, less the hit threshold, % at 10 µM;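 active means fluorescence ratio rising 3 SD or more over the vehicle control mean in both replicates, plus primary screen hit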;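 further: peak minus minimum thallium fluorescence divided by baseline after K/Tl stimulus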
Kir2-1 sel: selectivity of KCNQ2 potentiators: effect on mouse Kir2.1. shares compounds with KCNQ2 pot. HEK293 Kir2.1, FluxOR thallium flux fluorescence. activity over 3SD threshold, % at 10 µM. 1,200 compounds, 2% hits;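 active means fluorescence ratio rise of at least 3 SD above the vehicle-control mean, seen in both replicates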
KCNQ2 W236L MoA: potentiates the retigabine-insensitive rat KCNQ2 W236L mutant channel. CHO KCNQ2-W236L, automated patch clamp current. shares compounds with KCNQ2 pot. current increase over 3SD of negative controls (%), hits give high values, % at 25 µM. 940 compounds, 10% hits;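 active means current increase at least 3 SD of the untreated controls above them in both duplicate recordings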
Of the large screens only hits and unclear results are named; the others gave an inactive call (follow-up assays come after a bar, where shown).

CC1CN(C(=O)CCC(=O)NCCCN2CCN(Cc3ccccc3)CC2)c2cc(Cl)ccc2O1 (stereo not given)	none (no result: KCNQ2 pot) | Kir21 confirm 61% | HEK293 ctr inactive
COc1ccc(C(=O)/C=C/c2cccc(OCc3ccccc3)c2)cc1CSCC(=O)O	none (no result: KCNQ2 pot) | Kir21 confirm 74% | HEK293 ctr inactive
CCCCCCCCCCOC(=O)Cn1c(COc2cccc(C)c2)[n+](C)c2ccccc21	none | Kir21 confirm inactive | HEK293 ctr inactive
CC(NC(=O)c1ccccc1)C(=O)NC1=NCCS1 (stereo not given)	none
COc1cccc(OCC(O)CN2CCN(c3ccccn3)CC2)c1 (stereo not given)	none
Cc1nnc(SCC(=O)Nc2nc(-c3ccc(F)cc3)cs2)[nH]c1=O	none (no result: KCNQ2 pot)
COC(=O)c1cn(NC(=O)/C=C/c2cc(OC)ccc2OC)c(=O)c2ccccc12	none (no result: KCNQ2 pot)
CCc1nc2ccccc2c(C(=O)OCC(=O)C(C)(C)C)c1C	none
CC[C@@H](C)[C@H](NC(=O)OC(C)(C)C)c1nnc(S(=O)(=O)Cc2cc(C)ccc2C)o1	none (no result: KCNQ2 pot) | Kir21 confirm inactive | HEK293 ctr inactive
O=C(Nc1ncccn1)c1cc([N+](=O)[O-])cc([N+](=O)[O-])c1	none
c1ccc2c(c1)nc(N1CCOCC1)c1nncn12	none (no result: KCNQ2 pot)
Cc1ccc(NC(=O)COc2ccccc2CNC(C)(C)CC(C)(C)C)cc1	none (no result: KCNQ2 pot) | Kir21 confirm 44% | HEK293 ctr inactive
COc1ccc(/C=C/C(=O)O)cc1COc1cccc(C)c1	none
COc1cc2ccc3c(CCN(C)C)cc(OC)c(OC)c3c2cc1OC	none
O=C(c1c[nH]c(C(=O)C(Cl)(Cl)Cl)c1)c1ccc(F)cc1Cl	KCNQ2 pot 6.62 | Kir21 confirm inactive | HEK293 ctr inactive | CHO-K1 Tl ctr inactive | KCNQ1 sel pot inactive | KCNQ2 pot conf 4.6 | Kir2-1 sel inactive | KCNQ2 W236L MoA inactive
CCOc1ccc(CC(=O)NCC2(N3CCCCC3)CCCCC2)cc1	none
COCC1CCCN(C(=O)c2cc(COc3ccc4ncccc4c3)on2)C1 (stereo not given)	none
COC(=O)c1cc(S(=O)(=O)NCC2CCN(CCc3ccc(OC)cc3)CC2)cn1C	none
Clc1ccc(OCCCNCc2ccccc2)c(Br)c1	none (no result: KCNQ2 pot) | Kir21 confirm 9.5% | HEK293 ctr 74.0%
COC(=O)C(NC(=O)c1ccccc1)=C1C=C(C)OC(C)=C1	none
O=C(Cc1coc2ccc3ccccc3c12)NCc1ccccc1	none
COc1ccc(NC(=O)CCCN2C(=O)C(c3ccccc3)Oc3cccnc32)c(OC)c1 (stereo not given)	none (no result: KCNQ2 pot)
O=C(Nc1ccccc1)C1=C(O)CC(c2ccc(Cl)cc2)N2CCN=C12 (stereo not given)	none (no result: KCNQ2 pot)
CC(C)CC(=O)/C(=C/c1ccc(N(C)C)cc1)n1cncn1	none
